The text below walks through data of the supplement of paper PMC10037445.

Experiment [1] has as its system RAW-Dual. In words: NF-kB SEAP reporter activity, fold change vs agonist alone; cytotoxicity flag (confluency mask): not cytotoxic; higher = enhanced NF-kB activity. In outline:
(§1)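 Cytotoxic wells were those whose IncuCyte confluency was below 70% of agonist controls in both mask sets. The cells were RAW-Dual macrophages at 50,000 cells/well in DMEM on 384-well plates, dosed with 50 nL of library stock by pin tool, stimulated with a PRR agonist 1 h later, and kept at 37 °C, 5% CO2 for 20 hours. IRF and NF-κB reporter activity, as fold change over agonist-alone wells, came from supernatant read by QuantiLuc luminescence and QuantiBlue absorbance, respectively.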

In experiment [2] the test system is RAW-Dual. Put plainly: NF-kB SEAP reporter activity, fold change vs agonist alone; cytotoxicity flag (confluency mask): cytotoxic (confluency <70% of control); higher = enhanced NF-kB activity. In outline: as §1
The test system of experiment [3] is RAW-Dual. In words: NF-kB SEAP reporter activity, fold change vs agonist alone; higher = enhanced NF-kB activity. In outline:
as §1

Where [4] appears, read: agonist: ODN 1826 (TLR9) 0.5 ug/mL.
Setting [5] is: agonist: Pam2CSK4 (TLR2/6) 0.1 ug/mL.
The mark [6] stands for this setting: agonist: Pam3CSK4 (TLR2/1) 0.1 ug/mL.
The mark [7] stands for this setting: library stock concentration (final ~1000-fold dilution): 10 mM, cytotoxicity flag (confluency mask): not cytotoxic, agonist: Imiquimod (TLR7) […].
Setting [8] is: library stock concentration (final ~1000-fold dilution): 10 mM, cytotoxicity flag (confluency mask): not cytotoxic, agonist: MPLA (TLR4) […].
Where [9] appears, read: library stock concentration (final ~1000-fold dilution): 10 mM, cytotoxicity flag (confluency mask): cytotoxic (confluency <70% of control), agonist: Imiquimod (TLR7) […].
Setting [10] is: library stock concentration (final ~1000-fold dilution): 10 mM, cytotoxicity flag (confluency mask): cytotoxic (confluency <70% of control), agonist: MPLA (TLR4) […].

Each structure is given as a SMILES string. The full ranking holds about 2,900 compounds; the median of “NF-kB SEAP reporter activity, fold change vs agonist alone” is about 0.99, and the highest 2% start at about 2.6. For the sample, the highest values were picked, then their nearest neighbours and some compounds at random.

For `Cc1nccn1CC1CCc2c(c3ccccc3n2C)C1=O.Cl` (stereo unspecified) (library stock concentration (final ~1000-fold dilution): 10 mM), the “NF-kB SEAP reporter activity” value in the experiment on RAW-Dual [1] (agonist: LPS (TLR4) 0.1 ug/mL) is 0.91; with RAW-Dual [1] (setting [4]), 0.853; in the experiment on RAW-Dual [1] (setting [5]) it was 0.901; in the experiment on RAW-Dual [1] (setting [6]) it was 1.11.

As for `C#Cc1cccc(Nc2ncnc3cc(OC)c(OCCCCCCC(=O)NO)cc23)c1` (library stock concentration (final ~1000-fold dilution): 10 mM), the “NF-kB SEAP reporter activity” value was 7.09 with RAW-Dual [2] (agonist: LPS (TLR4) 0.1 ug/mL), 1.67 with RAW-Dual [2] (setting [4]), 0.682 with RAW-Dual [2] (setting [5]) and 1.41 with RAW-Dual [2] (setting [6]).

Consider `COc1cc2ncnc(Nc3ccc(F)c(Cl)c3)c2cc1NC(=O)/C=C/CN1CCCCC1` (library stock concentration (final ~1000-fold dilution): 10 mM), for which the “NF-kB SEAP reporter activity” value with RAW-Dual [2] (agonist: LPS (TLR4) 0.1 ug/mL) was 0.266; in the experiment with RAW-Dual [2] (setting [4]), 0.26; in the experiment on RAW-Dual [2] (setting [5]), 0.179; with RAW-Dual [2] (setting [6]), 0.384.

Turning to `C#Cc1cccc(Nc2ncnc3cc(OC)c(NC(=O)N4CC5CCN(C)C5C4)cc23)c1` (stereo unspecified) (library stock concentration (final ~1000-fold dilution): 10 mM), the “NF-kB SEAP reporter activity” value is 3.99 in the experiment with RAW-Dual [1] (agonist: LPS (TLR4) 0.1 ug/mL), 0.205 in the experiment with RAW-Dual [1] (setting [4]), 0.732 in the experiment on RAW-Dual [1] (setting [5]) and 0.783 with RAW-Dual [1] (setting [6]).

As for `C#Cc1cccc(Nc2ncnc3cc(OCCOC)c(OCCO)cc23)c1.Cl` (library stock concentration (final ~1000-fold dilution): 10 mM), the “NF-kB SEAP reporter activity” value was 4.71 with RAW-Dual [1] (agonist: LPS (TLR4) 0.1 ug/mL), 1.41 in the experiment with RAW-Dual [1] (setting [4]), 1.02 with RAW-Dual [1] (setting [5]) and 1.87 in the experiment on RAW-Dual [1] (setting [6]).

Take `C#Cc1cccc(Nc2ncnc3cc(OCCOC)c(OCCOC)cc23)c1.Cl` (library stock concentration (final ~1000-fold dilution): 2 mM): the “NF-kB SEAP reporter activity” value with RAW-Dual [1] (agonist: LPS (TLR4) 0.1 ug/mL) was 2.26; in the experiment on RAW-Dual [1] (setting [4]), 0.972; in the experiment on RAW-Dual [1] (setting [5]), 0.853; in the experiment with RAW-Dual [1] (setting [6]), 1.1.

On to `C#Cc1cccc(Nc2ncnc3cc4c(cc23)OCCOCCOCCO4)c1`, for which the “NF-kB SEAP reporter activity” value amounted to 1.06 in the experiment with RAW-Dual [3] (setting [7]) and 1.53 in the experiment on RAW-Dual [3] (setting [8]).

As for `COc1cc2ncnc(Nc3cccc(Cl)c3)c2cc1OC`, the “NF-kB SEAP reporter activity” value in the experiment on RAW-Dual [3] (setting [9]) is 1.58; with RAW-Dual [3] (setting [10]) it was 1.42.

Consider `COc1cc2ncnc(Nc3ccc(O)cc3)c2cc1OC`, for which the figures for the “NF-kB SEAP reporter activity” value with RAW-Dual [3] (setting [7]) and with RAW-Dual [3] (setting [8]) were 1.05 and 1.16, respectively.

Turning to `COc1cc2ncnc(Nc3cccc(Cl)c3F)c2cc1OC(=O)N1CCN(C)CC1C` (stereo unspecified) (library stock concentration (final ~1000-fold dilution): 10 mM), the “NF-kB SEAP reporter activity” value in the experiment with RAW-Dual [1] (agonist: LPS (TLR4) 0.1 ug/mL) amounted to 1.19; with RAW-Dual [1] (setting [4]), 0.84; in the experiment with RAW-Dual [1] (setting [5]), 1.19; in the experiment on RAW-Dual [1] (setting [6]) it was 1.1.

Regarding `COc1cc2ncnc(Nc3ccc(F)c(Cl)c3)c2cc1NC(=O)/C=C/CN1CCCCC1`, the entries for the “NF-kB SEAP reporter activity” value in the experiment with RAW-Dual [3] (setting [9]) and with RAW-Dual [3] (setting [10]) were 2.28 and 1.52, respectively.

On to `COc1cc2ncnc(Nc3cccc(Cl)c3)c2cc1OC` (library stock concentration (final ~1000-fold dilution): 10 mM), for which the “NF-kB SEAP reporter activity” value in the experiment with RAW-Dual [2] (agonist: LPS (TLR4) 0.1 ug/mL) is 1.59; with RAW-Dual [2] (setting [4]), 0.692; in the experiment with RAW-Dual [2] (setting [5]), 0.764; with RAW-Dual [2] (setting [6]), 1.02.

As for `COc1cc2ncnc(Nc3cccc(Cl)c3F)c2cc1OC(=O)N1CCN(C)CC1C` (stereo unspecified), the “NF-kB SEAP reporter activity” value in the experiment with RAW-Dual [3] (setting [7]) was 0.868; in the experiment on RAW-Dual [3] (setting [8]), 1.05.

Turning to `COc1cc2ncnc(Nc3ccc(O)cc3)c2cc1OC` (library stock concentration (final ~1000-fold dilution): 10 mM), the “NF-kB SEAP reporter activity” value with RAW-Dual [1] (agonist: LPS (TLR4) 0.1 ug/mL) was 0.948; in the experiment on RAW-Dual [1] (setting [4]), 0.826; in the experiment with RAW-Dual [1] (setting [5]), 0.971; in the experiment on RAW-Dual [1] (setting [6]), 0.867.

Take `C#Cc1cccc(Nc2ncnc3cc(OCCOC)c(OCCOC)cc23)c1`: the “NF-kB SEAP reporter activity” value in the experiment on RAW-Dual [3] (setting [7]) came to 1.02; with RAW-Dual [3] (setting [8]), 1.88.

For `C#Cc1cccc(Nc2ncnc3cc4c(cc23)OCCOCCOCCO4)c1` (library stock concentration (final ~1000-fold dilution): 10 mM), the “NF-kB SEAP reporter activity” value in the experiment with RAW-Dual [1] (agonist: LPS (TLR4) 0.1 ug/mL) turned out to be 1.8; with RAW-Dual [1] (setting [4]), 0.972; with RAW-Dual [1] (setting [5]), 1.16; in the experiment on RAW-Dual [1] (setting [6]), 1.44.

As to `COc1cc2ncnc(Nc3ccc(O)c(Br)c3)c2cc1OC` (library stock concentration (final ~1000-fold dilution): 10 mM), the “NF-kB SEAP reporter activity” value in the experiment on RAW-Dual [1] (agonist: LPS (TLR4) 0.1 ug/mL) was found to be 2.33; with RAW-Dual [1] (setting [4]) it was 1.17; in the experiment with RAW-Dual [1] (setting [5]) it was 0.685; in the experiment with RAW-Dual [1] (setting [6]), 1.19.

Take `COc1cc2ncnc(Nc3cc(Br)c(O)c(Br)c3)c2cc1OC` (library stock concentration (final ~1000-fold dilution): 10 mM): the “NF-kB SEAP reporter activity” value worked out at 2.14 with RAW-Dual [1] (agonist: LPS (TLR4) 0.1 ug/mL), 0.951 in the experiment with RAW-Dual [1] (setting [4]), 0.984 in the experiment on RAW-Dual [1] (setting [5]) and 0.757 with RAW-Dual [1] (setting [6]).

Consider `C#Cc1cccc(Nc2ncnc3cc(OCCOC)c(OCCOC)cc23)c1.Cl`, for which the “NF-kB SEAP reporter activity” value in the experiment on RAW-Dual [3] (library stock concentration (final ~1000-fold dilution): 2 mM, cytotoxicity flag (confluency mask): not cytotoxic, agonist: Imiquimod (TLR7) […]) was 0.949; in the experiment with RAW-Dual [3] (library stock concentration (final ~1000-fold dilution): 2 mM, cytotoxicity flag (confluency mask): not cytotoxic, agonist: MPLA (TLR4) […]), 1.39.

For `C#Cc1cccc(Nc2ncnc3cc(OCCOC)c(OCCO)cc23)c1.Cl`, the “NF-kB SEAP reporter activity” value with RAW-Dual [3] (setting [7]) turned out to be 1.81; in the experiment on RAW-Dual [3] (setting [8]), 2.51.

With `C#Cc1cccc(Nc2ncnc3cc(OC)c(NC(=O)N4CC5CCN(C)C5C4)cc23)c1` (stereo unspecified), the “NF-kB SEAP reporter activity” value with RAW-Dual [3] (setting [7]) was determined as 1.09; in the experiment with RAW-Dual [3] (setting [8]) it was 1.4.

Take `COc1cc2ncnc(Nc3ccc(O)c(Br)c3)c2cc1OC`: the figures for the “NF-kB SEAP reporter activity” value with RAW-Dual [3] (setting [7]) and in the experiment with RAW-Dual [3] (setting [8]) were 1.45 and 1.78, respectively.

In the case of `C#Cc1cccc(Nc2ncnc3cc(OC)c(OCCCCCCC(=O)NO)cc23)c1`, the entries for the “NF-kB SEAP reporter activity” value in the experiment with RAW-Dual [3] (setting [9]) and with RAW-Dual [3] (setting [10]) were 1.4 and 1.87, respectively.

For `COc1cc2ncnc(Nc3cc(Br)c(O)c(Br)c3)c2cc1OC`, the entries for the “NF-kB SEAP reporter activity” value in the experiment with RAW-Dual [3] (setting [7]) and with RAW-Dual [3] (setting [8]) were 0.787 and 1.53, respectively.

`C#Cc1cccc(Nc2ncnc3cc(OCCOC)c(OCCOC)cc23)c1` (library stock concentration (final ~1000-fold dilution): 10 mM): the “NF-kB SEAP reporter activity” value in the experiment on RAW-Dual [1] (agonist: LPS (TLR4) 0.1 ug/mL) stood at 4.68; with RAW-Dual [1] (setting [4]), 1.33; in the experiment on RAW-Dual [1] (setting [5]), 0.887; in the experiment on RAW-Dual [1] (setting [6]), 0.935.
